PubChem BioAssay AID2629 (Broad Institute, 2010)
Several values for one entry are separate records, joined by “and”; a condition that tells them apart may be missing. Identical values can stand only once. About 1,900 (0.59%) of roughly 320,000 compounds were called active. No stated cut-off is given here; in the data, active means inhibition mostly above about 10% (no sharp cut-off); inactive means mostly below about 6.7%. The list comes from a sample in which actives are over-represented; it also holds similar structures and randomly drawn compounds.

What follows are molecules tested against Protein LANA1 (Human herpesvirus 8 type P (isolate GK18)) (UniProt Q9QR71) (assay: blockers of LANA interaction with H2A/H2B – biochemical, FP readout, HTS, primary screen (AID 2629)). Conditions: cell-free LANA-H2A/H2B peptide, fluorescence polarization, stronger effect = higher value, concentration not given here.
Chain of Protein LANA1 (Human herpesvirus 8 type P (isolate GK18)) (Q9QR71 whole entry, looked up): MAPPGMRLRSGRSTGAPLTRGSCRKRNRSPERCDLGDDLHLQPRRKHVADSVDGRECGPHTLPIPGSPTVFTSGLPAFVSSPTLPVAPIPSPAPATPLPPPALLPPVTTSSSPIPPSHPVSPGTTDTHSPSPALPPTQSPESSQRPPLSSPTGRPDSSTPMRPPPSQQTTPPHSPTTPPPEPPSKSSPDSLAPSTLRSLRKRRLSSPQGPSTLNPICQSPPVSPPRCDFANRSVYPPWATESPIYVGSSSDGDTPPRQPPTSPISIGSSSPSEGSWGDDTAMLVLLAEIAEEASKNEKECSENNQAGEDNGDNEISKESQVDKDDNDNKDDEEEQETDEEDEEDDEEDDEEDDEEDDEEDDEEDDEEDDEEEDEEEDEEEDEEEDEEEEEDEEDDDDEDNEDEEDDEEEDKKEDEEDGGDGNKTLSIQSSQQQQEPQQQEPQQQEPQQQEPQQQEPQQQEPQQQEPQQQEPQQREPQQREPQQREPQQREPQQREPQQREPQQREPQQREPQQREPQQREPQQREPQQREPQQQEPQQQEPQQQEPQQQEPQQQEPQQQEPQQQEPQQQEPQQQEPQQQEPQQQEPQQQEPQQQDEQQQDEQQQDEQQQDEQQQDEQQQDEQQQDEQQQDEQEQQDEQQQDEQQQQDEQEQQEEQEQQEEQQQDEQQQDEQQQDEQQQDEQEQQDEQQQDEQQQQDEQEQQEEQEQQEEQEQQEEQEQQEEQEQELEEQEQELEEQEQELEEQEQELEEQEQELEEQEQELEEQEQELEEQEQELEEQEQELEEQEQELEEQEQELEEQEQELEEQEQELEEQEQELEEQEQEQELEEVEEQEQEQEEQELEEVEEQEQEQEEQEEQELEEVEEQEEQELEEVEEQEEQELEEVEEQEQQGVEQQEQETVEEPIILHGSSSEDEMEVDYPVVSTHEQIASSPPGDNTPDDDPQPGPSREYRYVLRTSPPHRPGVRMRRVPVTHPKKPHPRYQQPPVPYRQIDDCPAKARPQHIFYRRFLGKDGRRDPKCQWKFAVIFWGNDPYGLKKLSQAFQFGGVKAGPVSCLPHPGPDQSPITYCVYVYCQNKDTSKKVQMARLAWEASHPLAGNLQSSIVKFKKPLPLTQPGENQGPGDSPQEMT

Q: Which inhibition does the source give for `CN1CCN(S(=O)(=O)c2ccc(Nc3ccc(F)cc3)nc2)CC1` here?
A: 3.84% (inactive)

Q: With `C[C@H](CO)N1C[C@H](C)[C@@H](CN(C)S(=O)(=O)c2ccc(F)cc2)Oc2c(NC(=O)Nc3ccccc3)cccc2C1=O` as the molecule, how does the inhibition read?
A: 14.5% (active)

Q: Which inhibition does the source give for `CC(C)(C)C(=O)c1cnc(Nc2ccccc2)s1` here?
A: 54.4% (active)

Q: `C=CCC[C@@H](Cc1ccc(F)cc1)C(=O)OC[C@@H](C)NC(=O)[C@H](CC=C)CC(=O)N(CCO)Cc1ccccc1` was tested. Which inhibition did it give?
A: -1.37% (inactive)

Q: `CC(C)c1ccc(Nc2nnc(SCC(=O)c3nnc(-c4ccccc4)o3)s2)cc1` was tested. Which inhibition did it give?
A: -16.3% (inactive)

Q: How did the inhibition turn out when `Cn1c(=O)c2c(nc(NCCNC(=O)c3ccco3)n2Cc2ccccc2F)n(C)c1=O` was run?
A: 0.914% (inactive)

Q: `CCOc1ccc(CC(=O)NCCS(=O)(=O)N2CCN(c3ccccc3)CC2)cc1` was tested. Which inhibition did it give?
A: 7.98% (inactive)

Q: Which inhibition does the source give for `Cc1ccc(C(=O)CCC(=O)N(C)CC(=O)Nc2c(Cl)cccc2Cl)cc1` here?
A: 4.61% (inactive)

Q: `Cc1cccn2c(=O)c(/C=C(\C#N)S(=O)(=O)c3ccc(Cl)cc3)c(N3CCC(C(N)=O)CC3)nc12` was tested. Which inhibition did it give?
A: -0.0722% (inactive)

Q: Which inhibition does the source give for `CC(C)(C)C1CCC(C(=O)NCC(c2cccs2)N2CCOCC2)CC1` (configuration not stated) here?
A: -3% (inactive)

Q: For `COC(=O)C(C)n1cnc2c(nnn2-c2ccc(F)cc2)c1=O` (configuration not stated), which inhibition is on record?
A: -1.75% (inactive)

Q: `COC(=O)c1ccc(CSc2nncn2C)cc1` was tested. Which inhibition did it give?
A: 5.16% (inactive)

Q: For `O=C(NNC(=O)c1cnccc1C(F)(F)F)c1ccc(Cl)cc1`, which inhibition is on record?
A: 1.78% (inactive)

Q: With `CCn1c(=O)c2ccccc2n(CC(=O)N2CCCc3ccccc32)c1=O` as the molecule, how does the inhibition read?
A: 0.719% (inactive)

Q: For `O=C(CP(=O)(c1ccccc1)c1ccccc1)N1CCOCC1`, which inhibition is on record?
A: 14.6% (active)

Q: How did the inhibition turn out when `CC(C(=O)N1CCc2ccccc21)N(C)CC(=O)Nc1ccc(F)cc1` (configuration not stated) was run?
A: 4.45% (inactive)

Q: How did the inhibition turn out when `COC(=O)c1ccc(CSc2ccc(S(=O)(=O)N3CCCCC3)cn2)cc1` was run?
A: -0.0946% (inactive)

Q: `O=C(Nc1ccccc1)/C(=C\c1ccco1)NC(=O)c1ccco1` was tested. Which inhibition did it give?
A: 4.48% (inactive)

Q: With `C=CCN(C(=O)Cn1ncc2c1-c1cc(C)ccc1OC2)c1ccccc1` as the molecule, how does the inhibition read?
A: -5.38% (inactive)

Q: Which inhibition does the source give for `CC(=O)Nc1ccc(S(=O)(=O)NC2(C(F)(F)F)C(=O)Nc3c2c(=O)[nH]c(=O)n3Cc2ccccc2)cc1` (configuration not stated) here?
A: -2.71% (inactive)

Q: For `COc1ccc(NC(=O)NNC(=O)COc2cc(C)c(Cl)c(C)c2)c(OC)c1`, which inhibition is on record?
A: -5.21% (inactive)

Q: With `COCCCN1C(=O)C(=O)/C(=C(/O)c2ccc3c(c2)CC(C)O3)C1c1cccnc1` (configuration not stated) as the molecule, how does the inhibition read?
A: -6.56% (inactive) and -12.2% (inactive)

Q: With `COc1ccc(CCc2nnc(CCC(=O)NCc3cnn(-c4ccccc4C)c3)o2)cc1` as the molecule, how does the inhibition read?
A: 16.6% (inactive)

Q: With `CCc1nn(CCCN2CCN(c3cccc(Cl)c3)CC2)c(=O)n1CCOc1ccccc1` as the molecule, how does the inhibition read?
A: -0.456% (inactive) and 3% (inactive)

Q: Which inhibition does the source give for `C[C@@H](C(=O)Nc1ccc2ccccc2c1)[C@@H]1C[C@@]1(C)[C@@H](NC(=O)c1cccnc1)c1ccccc1` here?
A: 1.66% (inactive)

Q: `NC(N)=N/N=C/c1ccc(OCc2ccc(Cl)cc2Cl)cc1` was tested. Which inhibition did it give?
A: 0.216% (inactive)

Q: `CCN(CC)CCN(C(=O)c1cccc([N+](=O)[O-])c1)c1nc2ccc(OC)cc2s1` was tested. Which inhibition did it give?
A: 10.8% (active)

Q: How did the inhibition turn out when `COc1ccc(C2C=C(c3ccc(Br)cc3)Nc3nc(NS(C)(=O)=O)nn32)cc1` (configuration not stated) was run?
A: 31.6% (active)

Q: How did the inhibition turn out when `CCc1ccc(OCC(=O)NCC(c2ccc(Cl)cc2)N2CCCCC2)cc1` (configuration not stated) was run?
A: -1.04% (inactive)

Q: How did the inhibition turn out when `O=C(OCc1ccccc1F)c1ccc2c(c1)OCCO2` was run?
A: -6.13% (inactive)

Q: Which inhibition does the source give for `O=S(=O)(Nc1cc(S(=O)(=O)N2CCOCC2)ccc1N1CCCC1)c1cccs1` here?
A: -1.3% (inactive)

Q: For `O=C(O)Cc1ccc(-c2ccccc2)cc1`, which inhibition is on record?
A: 54.5% (active)

Q: How did the inhibition turn out when `COc1cccc(N2CC(C(=O)Nc3c(C)cccc3C)CC2=O)c1` (configuration not stated) was run?
A: -1.43% (inactive)

Q: `Cc1onc(-c2ccccc2Cl)c1C(=O)NCCn1ccc2ccccc21` was tested. Which inhibition did it give?
A: -5.8% (inactive)

Q: For `CC(C)C1N=C2c3ccccc3N=C(SCC(=O)c3ccc(O)c(O)c3)N2C1=O` (configuration not stated), which inhibition is on record?
A: 13.1% (active)

Q: Which inhibition does the source give for `COc1c(Br)cc2c(C)c(C(=O)N3CCOCC3)oc2c1Br` here?
A: -7.01% (inactive)

Q: For `O=S(=O)(NC1CC1)c1ccc2c3c(cccc13)CC2`, which inhibition is on record?
A: -8.67% (inactive)

Q: Which inhibition does the source give for `N#CCCn1ncc2ccccc21` here?
A: 4.72% (inactive)

Q: With `COc1ccc(C(=O)/C=C/c2cccnc2)c(OC)c1` as the molecule, how does the inhibition read?
A: 0.568% (inactive)

Q: How did the inhibition turn out when `C[N+](C)(C)CCNC(=O)c1cc[n+](Cc2ccccc2)c(/C=N/O)c1` was run?
A: -2.86% (inactive)

Q: `CS(=O)(=O)N1CCN(CC(=O)NC2CCCC2)CC1` was tested. Which inhibition did it give?
A: 3.66% (inactive)

Q: For `O=C(CSc1nc2ccccc2c(=O)n1CCCO)NC1CC1`, which inhibition is on record?
A: 635% [above what the read-out allows, likely interference] (active)

Q: How did the inhibition turn out when `CC(=O)NC12CC3CC(C1)CC(C(=O)N1CCN(C(=O)c4ccco4)CC1)(C3)C2` was run?
A: -0.808% (inactive)

Q: How did the inhibition turn out when `COc1ccc(S(=O)(=O)Nc2cccnc2)c(Cl)c1Cl` was run?
A: 12.6% (active)

Q: How did the inhibition turn out when `CCC(=O)N(C)C(c1ccccc1Cl)c1nnnn1-c1c(C)cccc1C` (configuration not stated) was run?
A: -0.0342% (inactive)

Q: Which inhibition does the source give for `CC(CO)(CO)NC(=O)c1ccc(=O)[nH]n1` here?
A: 3.9% (inactive)

Q: Which inhibition does the source give for `CC(=O)Nc1ccc(S(=O)(=O)Nc2ccc(N3CCCCC3)cc2)cc1` here?
A: 0.693% (inactive)

Q: How did the inhibition turn out when `COc1ccc(NC(=O)CCCC(=O)c2ccccc2)cc1` was run?
A: 2.03% (inactive)

Q: For `CCOc1ccc(S(=O)(=O)N(CC(=O)O)c2ccccc2)cc1`, which inhibition is on record?
A: 18.5% (inactive)

Q: How did the inhibition turn out when `Cc1ccnc(NC(=O)c2ccc(Cl)c([N+](=O)[O-])c2)c1` was run?
A: 21.7% (active)

Q: For `COc1ccc(C(=O)NCCn2nc(C)cc2C)cc1OC1CCN(C(C)=O)CC1`, which inhibition is on record?
A: 0.74% (inactive)

Q: Which inhibition does the source give for `O=C(/C=C/Nc1ccccc1)c1cnc(-c2ccccc2)s1` here?
A: 0.792% (inactive)

Q: How did the inhibition turn out when `O=C(COC(=O)c1n[nH]c2ccccc12)Nc1ccccc1Br` was run?
A: -3.41% (inactive)

Q: Which inhibition does the source give for `CC(=O)c1sc(N/N=C/c2ccc(C(C)C)cc2)nc1C` here?
A: 2.17% (inactive)

Q: How did the inhibition turn out when `O=C(COc1ccc(Cl)cc1)NCCSc1ccccc1` was run?
A: -4.08% (inactive)

Q: With `C=CCC[C@H](Cc1ccc(F)cc1)C(=O)OC[C@@H](Cc1c[nH]c2ccccc12)NC(=O)[C@H](CC=C)CC(=O)N[C@H](CO)Cc1ccccc1` as the molecule, how does the inhibition read?
A: 145% (active)

Q: Which inhibition does the source give for `Oc1ccc(-c2onc3ccc(Cl)cc23)cc1` here?
A: 3.12% (inactive)

Q: `CC1Cc2ccccc2N1C(=O)CSc1nnc(C2CC2)n1C` (configuration not stated) was tested. Which inhibition did it give?
A: 5.57% (inactive)

Q: Which inhibition does the source give for `Cc1nn(-c2cc(Cl)ccc2N)c(=O)c2ccccc12` here?
A: 0.97% (inactive)

Q: With `O=C(O)c1ccc2c3c(cccc13)C(=O)N(OS(=O)(=O)c1ccccc1)C2=O` as the molecule, how does the inhibition read?
A: 1.71% (inactive)

Q: With `Cc1ccc(NC(=O)CSCC(=O)Nc2sccc2C#N)cc1` as the molecule, how does the inhibition read?
A: 1.52% (inactive)

Q: For `NC(=O)CN1CCCC1c1ccc2c(c1)OCCO2` (configuration not stated), which inhibition is on record?
A: 2.74% (inactive)

Q: Which inhibition does the source give for `Cn1cc(CN2CCC(C(O)CCc3ccccc3)CC2)c(-c2ccccc2F)n1` (configuration not stated) here?
A: 1.03% (inactive)

Q: How did the inhibition turn out when `O=C(CS(=O)(=O)c1cn(Cc2ccc(Cl)cc2)c2ccccc12)N1CCOCC1` was run?
A: 0.389% (inactive)

Q: `COc1ccc(C(CCN(Cc2ccc(OC)c(OC)c2)C(=O)CCl)c2ccccc2)cc1` (configuration not stated) was tested. Which inhibition did it give?
A: -1.72% (inactive)

Q: `Nc1c(-c2ccccc2)nnn1Cc1ccccc1` was tested. Which inhibition did it give?
A: -2.36% (inactive)

Q: For `CCOc1ccc2nc(N(CCCN(C)C)C(=O)c3ccc(C(=O)c4ccccc4)cc3)sc2c1`, which inhibition is on record?
A: 2.47% (inactive)

Q: Which inhibition does the source give for `CCN1C(=O)C(=O)N(CC(=O)Nc2cc(C)ccc2C)C1=O` here?
A: 65.4% (active)

Q: How did the inhibition turn out when `C[C@H](CO)N1C[C@H](C)[C@H](CN(C)C(=O)Nc2ccc(C(F)(F)F)cc2)Oc2c(NC(=O)c3ccncc3)cccc2C1=O` was run?
A: 0.195% (inactive)

Q: `Cc1ccc(SC(C)C(=O)NCc2ccc(F)cc2)cc1` (configuration not stated) was tested. Which inhibition did it give?
A: -1.45% (inactive)

Q: For `CCOc1ccc2nc(N(CCN(C)C)C(=O)c3ccc4ccccc4c3)sc2c1`, which inhibition is on record?
A: -2.61% (inactive)

Q: For `COc1ccccc1NC(=O)COC(=O)CNC(=O)C1CCCCC1`, which inhibition is on record?
A: 2.31% (inactive)

Q: With `Cc1ccc(NC(=O)c2sc3nc(N)c(C#N)cc3c2N)cc1` as the molecule, how does the inhibition read?
A: 14.6% (active)

Q: Which inhibition does the source give for `CCC(=O)Nc1nnc(S(=O)(=O)N2CCCc3ccccc32)s1` here?
A: 3.1% (inactive)

Q: How did the inhibition turn out when `CCc1c(O)cc2n(c1=O)-c1ccccc1C2(C)C` was run?
A: 5.7% (inactive)

Q: With `Cc1noc(C)c1NC(=O)Nc1ccc2c(c1)C(=O)N([C@H](C)CO)C[C@H](C)[C@@H](CN(C)S(=O)(=O)c1cn(C)cn1)O2` as the molecule, how does the inhibition read?
A: 546% [above what the read-out allows, likely interference] (active)

Q: With `CSCCC(NC(=O)c1ccccc1)C(=O)N1CCCCCCC1` (configuration not stated) as the molecule, how does the inhibition read?
A: 3.36% (inactive)
